We go through three compounds from PubChem BioAssay (EPA / NIEHS).

SMILES strings stand for the structures. Calls of active or inactive are those of the source. Rule for the calls: active = hit-call score of the fitted dose curve at least 0.9, where 1 is the maximum; inactive = score below 0.9.

Details in all cases: mRNA level, 48 h; actives raise or lower the signal
Read-out in assay [1]: Early growth response protein 1 (EGR1) transcription factor, EGR1 (gene 1958)
The experiment in a line: LTEA_HepaRG_EGR1: Life Technologies and Expression Analysis (LTEA) Assay for Early growth response protein 1 (EGR1) transcription factor using HepaRG (AID 2283490). The method in brief:
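Differentiated human HepaRG cells in serum-free induction medium were exposed in duplicate for 48 h to eight concentrations (top 100 uM, half-log steps) in 0.5% DMSO. EGR1 mRNA was quantified by qRT-PCR, normalized to ACTB, GAPDH and POLR2A, and fitted bidirectionally versus DMSO.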

Read-out in assay [2]: Ezrin (EZR), EZR (gene 7430)
Nature of the assay: LTEA_HepaRG_EZR: Life Technologies and Expression Analysis (LTEA) Assay for Ezrin (EZR) using HepaRG (AID 2283491). The method in brief: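 Gain or loss of EZR mRNA is scored relative to 0.5% DMSO in human HepaRG cultures treated 48 h with test chemicals in duplicate, eight half-log concentrations from 100 uM.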

Read-out in assay [3]: Cytochrome P450 3A7 (Homo sapiens) (UniProt P24462)
The experiment in a line: LTEA_HepaRG_CYP3A7: Life Technologies and Expression Analysis (LTEA) Assay for CYP3A7 using HepaRG (AID 2283492). The gist of the method:
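Cells were thawed, plated, cultured 48 h, then treated for a further 48 h with chemicals (eight-point half-log series from 100 uM, 0.5% DMSO). RNA was isolated and CYP3A7 expression quantified by qRT-PCR normalised to ACTB, GAPDH and POLR2A.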

Read-out in a further assay: CYP3A5 (gene 1577)
Nature of the assay: LTEA_HepaRG_CYP3A5: Life Technologies and Expression Analysis (LTEA) Assay for CYP3A5 using HepaRG (AID 2283493). The method in brief:
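mRNA induction or loss of CYP3A5 assessed in HepaRG after 48 h dosing, 100 uM top concentration, duplicate wells; TaqMan qRT-PCR with ACTB, GAPDH, POLR2A normalization; 0.5% DMSO as negative control.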

Read-out in assay [4]: Fatty Acid-Binding Protein 1 (FABP1), FABP1 (gene 2168)
Nature of the assay: LTEA_HepaRG_FABP1: Life Technologies and Expression Analysis (LTEA) Assay for Fatty Acid-Binding Protein 1 (FABP1) using HepaRG (AID 2283494). The gist of the method: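 Differentiated human HepaRG cells were exposed in duplicate for 48 h in serum-free induction medium to 8-point half-log concentration series topping at 100 uM in 0.5% DMSO. FABP1 mRNA measured by TaqMan qRT-PCR, normalized to ACTB/GAPDH/POLR2A; bidirectional fit versus DMSO.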

Read-out in assay [5]: Cytochrome P450 4A22 (Homo sapiens) (UniProt Q5TCH4)
Nature of the assay: LTEA_HepaRG_CYP4A22: Life Technologies and Expression Analysis (LTEA) Assay for Cytochrome P450 4A22 (CYP4A22) using HepaRG (AID 2283495). The method in brief:
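Cryopreserved HepaRG cells, plated and cultured 48 h, then switched to serum-free induction medium and treated 48 h (duplicates, up to 100 uM, half-log steps, 0.5% DMSO). Expression change of CYP4A22 was fitted bidirectionally against vehicle.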

Read-out in assay [6]: Glutathione S-Transferase (GSTA2), GSTA2 (gene 2939)
The experiment in a line: LTEA_HepaRG_GSTA2: Life Technologies and Expression Analysis (LTEA) Assay for Glutathione S-Transferase (GSTA2) using HepaRG (AID 2283497). The gist of the method: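 Human HepaRG cells, plated 48 h, then exposed in serum-free induction medium for 48 h to eight half-log concentrations up to 100 uM in 0.5% DMSO, duplicate. GSTA2 mRNA by qRT-PCR, normalized to ACTB/GAPDH/POLR2A; bidirectional fit versus DMSO.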

Read-out in assay [7]: Glutamate-cysteine ligase catalytic (GCLC), GCLC (gene 2729)
The experiment in a line: LTEA_HepaRG_GCLC: Life Technologies and Expression Analysis (LTEA) Assay for Glutamate-cysteine ligase catalytic (GCLC) using HepaRG (AID 2283498). The gist of the method:
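Differentiated human HepaRG cells, plated 48 h then switched to serum-free induction medium, were exposed in duplicate for 48 h to 8 half-log concentrations topping at 100 uM in 0.5% DMSO. GCLC mRNA was quantified by qRT-PCR against ACTB, GAPDH and POLR2A.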

Read-out in assay [8]: growth arrest and DNA damage 45 (GADD45G), GADD45G (gene 10912)
The experiment in a line: LTEA_HepaRG_GADD45G: Life Technologies and Expression Analysis (LTEA) Assay for growth arrest and DNA damage 45 (GADD45G) using HepaRG (AID 2283499). The gist of the method:
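Human hepatic HepaRG line treated 48 h with chemicals (eight concentrations, half-log steps from 100 uM); transcript induction or repression of GADD45G scored by qRT-PCR versus DMSO vehicle.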

Read-out in assay [9]: Glutamate-cysteine ligase regulatory (GCLM), GCLM (gene 2730)
Nature of the assay: LTEA_HepaRG_GCLM: Life Technologies and Expression Analysis (LTEA) Assay for Glutamate-cysteine ligase regulatory (GCLM) using HepaRG (AID 2283500). The gist of the method: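 Human liver HepaRG cultures receive test chemicals for 48 hours at up to 100 uM in 0.5% DMSO. GCLM expression is measured by qRT-PCR and analysed for increases or decreases against vehicle.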

Read-out in assay [10]: Glutathione S-transferase M3 (GSTM3), GSTM3 (gene 2947)
The experiment in a line: LTEA_HepaRG_GSTM3: Life Technologies and Expression Analysis (LTEA) Assay for Glutathione S-transferase M3 (GSTM3) using HepaRG (AID 2283501). The gist of the method: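 Changes in GSTM3 expression, an oxidative-stress marker, were scored by bidirectional curve fitting against 0.5% DMSO vehicle. Human HepaRG cultures received chemicals for 48 h in duplicate, highest concentration 100 uM with half-log dilutions.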

Read-out in assay [11]: Heat shock 70 kDa protein 1 (HSPA1A), gene 3303
Nature of the assay: LTEA_HepaRG_HSPA1A: Life Technologies and Expression Analysis (LTEA) Assay for Heat shock 70 kDa protein 1 (HSPA1A) using HepaRG (AID 2283502). The method in brief: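 HSPA1A induction in human HepaRG liver cells is measured after 48 h of chemical treatment (100 uM maximum, 0.5% DMSO vehicle). Expression comes from qRT-PCR normalized to endogenous controls.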

Read-out in assay [12]: Hypoxia-inducible factor 1-alpha (Homo sapiens) (UniProt Q16665)
The experiment in a line: LTEA_HepaRG_HIF1A: Life Technologies and Expression Analysis (LTEA) Assay for Hypoxia-inducible factor 1 (HIF1A) Trancription factor using HepaRG (AID 2283503). The method in brief:
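HepaRG, 48 h exposure, 8-pt half-log series from 100 uM, 0.5% DMSO vehicle, duplicates. Readout: HIF1A transcript by qRT-PCR (Fluidigm array), housekeeping-normalised. Bidirectional curve fit vs DMSO baseline.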

Read-out in assay [13]: 3-Hydroxy-3-Methylglutaryl-CoA Synthase 2 (HMGCS2), HMGCS2 (gene 3158)
Nature of the assay: LTEA_HepaRG_HMGCS2: Life Technologies and Expression Analysis (LTEA) Assay for 3-Hydroxy-3-Methylglutaryl-CoA Synthase 2 (HMGCS2) using HepaRG (AID 2283504). The gist of the method: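 Expression of HMGCS2 in human HepaRG liver cells is measured by qRT-PCR 48 h after dosing (highest 100 uM, half-log series, 0.5% DMSO). Values come from bidirectional concentration-response fitting with DMSO as baseline.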

Read-out in assay [14]: Insulin Like Growth Factor 1 (IGF1), IGF1 (gene 3479)
Nature of the assay: LTEA_HepaRG_IGF1: Life Technologies and Expression Analysis (LTEA) Assay for Insulin Like Growth Factor 1 (IGF1) using HepaRG (AID 2283506). The method in brief:
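Using human HepaRG liver cells, IGF1 transcript induction or suppression is measured 48 h after dosing across eight concentrations capped at 100 uM. Values derive from bidirectional concentration-response fitting with DMSO as baseline.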

Read-out in assay [15]: Intercellular Adhesion Molecule 1 (ICAM1), ICAM1 (gene 3383)
The experiment in a line: LTEA_HepaRG_ICAM1: Life Technologies and Expression Analysis (LTEA) Assay for Intercellular Adhesion Molecule 1 (ICAM1) using HepaRG (AID 2283507). The method in brief:
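Gain or loss of transcript in HepaRG hepatic cells is quantified by qRT-PCR after 48 h chemical exposure (up to 100 uM, half-log steps), with DMSO as baseline.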

Read-out in assay [16]: Insulin-like growth factor-binding protein 1 (IGFBP1), IGFBP1 (gene 3484)
Nature of the assay: LTEA_HepaRG_IGFBP1: Life Technologies and Expression Analysis (LTEA) Assay for Insulin-like growth factor-binding protein 1 (IGFBP1) using HepaRG (AID 2283508). The gist of the method: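 mRNA induction or loss was quantified by qRT-PCR after 48 h chemical exposure of human HepaRG cells, with 0.5% DMSO as vehicle and baseline. Concentration-response over eight points up to 100 uM.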

Read-out in assay [17]: Interleukin 6 (IL6), IL6 (gene 3569)
The experiment in a line: LTEA_HepaRG_IL6: Life Technologies and Expression Analysis (LTEA) Assay for Interleukin 6 (IL6) using HepaRG (AID 2283509). The method in brief: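 Differentiated human HepaRG cells, plated 48 h then switched to serum-free induction medium, were exposed in duplicate for 48 h to eight half-log concentrations up to 100 uM in 0.5% DMSO. IL6 mRNA measured by qRT-PCR, normalized to ACTB/GAPDH/POLR2A.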

Read-out in assay [18]: Cytochrome P450 7A1 (Homo sapiens) (UniProt P22680)
Nature of the assay: LTEA_HepaRG_CYP7A1: Life Technologies and Expression Analysis (LTEA) Assay for Cytochrome P450 7A1 (CYP7A1) using HepaRG (AID 2283496). The gist of the method: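 Gene expression endpoint in human HepaRG liver cells treated for 48 h with test chemicals (up to 100 uM, 0.5% DMSO). Values come from bidirectional concentration-response fitting versus DMSO.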

Read-out in another assay: HGF (gene 3082)
The experiment in a line: LTEA_HepaRG_HGF: Life Technologies and Expression Analysis (LTEA) Assay for Hepatocyte Growth Facto (HGF) using HepaRG (AID 2283505). The method in brief: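 Gain or loss of HGF mRNA in human HepaRG liver cells after 48 h chemical exposure; eight concentrations up to 100 uM with 0.5% DMSO vehicle, quantified by TaqMan qRT-PCR.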

By AC50 is commonly meant the midpoint of the concentration-response curve, whichever way the signal moves.

Sequence of Hypoxia-inducible factor 1-alpha (Homo sapiens) (Q16665 whole entry, looked up): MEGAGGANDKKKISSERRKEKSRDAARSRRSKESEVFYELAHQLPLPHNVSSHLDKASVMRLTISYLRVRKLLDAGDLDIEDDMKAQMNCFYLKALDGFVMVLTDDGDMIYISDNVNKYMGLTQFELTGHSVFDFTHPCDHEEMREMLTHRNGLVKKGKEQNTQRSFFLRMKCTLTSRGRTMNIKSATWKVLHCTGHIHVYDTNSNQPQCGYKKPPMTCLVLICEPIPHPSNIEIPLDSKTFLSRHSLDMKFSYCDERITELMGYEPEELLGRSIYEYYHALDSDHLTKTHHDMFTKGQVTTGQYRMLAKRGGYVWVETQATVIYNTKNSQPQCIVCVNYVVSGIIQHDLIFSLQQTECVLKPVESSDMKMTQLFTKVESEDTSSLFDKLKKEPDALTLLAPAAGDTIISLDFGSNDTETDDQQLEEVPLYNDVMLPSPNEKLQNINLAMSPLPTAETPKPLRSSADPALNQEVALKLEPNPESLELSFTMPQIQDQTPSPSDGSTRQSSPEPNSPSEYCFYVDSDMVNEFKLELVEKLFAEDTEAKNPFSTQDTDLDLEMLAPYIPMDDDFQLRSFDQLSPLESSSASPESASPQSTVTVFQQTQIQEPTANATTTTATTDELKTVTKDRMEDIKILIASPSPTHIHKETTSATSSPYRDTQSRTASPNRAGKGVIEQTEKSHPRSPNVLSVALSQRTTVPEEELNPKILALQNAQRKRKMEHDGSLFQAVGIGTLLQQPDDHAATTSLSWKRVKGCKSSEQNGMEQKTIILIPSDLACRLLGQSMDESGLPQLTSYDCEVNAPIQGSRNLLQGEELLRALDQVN
Sequence of Cytochrome P450 3A7 (Homo sapiens) (P24462 whole entry, looked up): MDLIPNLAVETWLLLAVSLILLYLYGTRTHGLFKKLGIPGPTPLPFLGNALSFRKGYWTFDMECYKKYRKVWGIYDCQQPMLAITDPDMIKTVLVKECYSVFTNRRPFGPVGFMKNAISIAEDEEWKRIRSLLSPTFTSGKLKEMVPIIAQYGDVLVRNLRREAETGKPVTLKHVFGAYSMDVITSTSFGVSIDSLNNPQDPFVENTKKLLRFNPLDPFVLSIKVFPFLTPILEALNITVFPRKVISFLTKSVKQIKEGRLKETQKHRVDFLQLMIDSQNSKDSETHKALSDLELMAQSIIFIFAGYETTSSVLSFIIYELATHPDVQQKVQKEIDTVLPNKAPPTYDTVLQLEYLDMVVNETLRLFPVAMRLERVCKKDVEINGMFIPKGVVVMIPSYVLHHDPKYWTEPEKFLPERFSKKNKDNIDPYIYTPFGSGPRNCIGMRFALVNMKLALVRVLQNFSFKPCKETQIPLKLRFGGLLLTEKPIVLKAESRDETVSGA

As for `CCN(Cc1cccc(S(=O)(=O)O)c1)c1ccc(C(=C2C=CC(=[N+](CC)Cc3cccc(S(=O)(=O)O)c3)C=C2)c2ccccc2S(=O)(=O)[O-])cc1`, the compound was classed as inactive (in [1]; in assay [2]; in assay [3]; with CYP3A5 (gene 1577); in assay [4]; in assay [5]). For the same compound, the result in assay [6], in assay [7], in assay [8], in assay [9], in assay [10] and in [11] was inactive. Besides, the outcome in [12], in [13], in assay [14], in assay [15], in assay [16] and in assay [17] was inactive.
Take `Cc1ccc(C(C)C)cc1`: the compound was classed as inactive (in [1]; in assay [2]; in assay [3]; with CYP3A5 (gene 1577); in assay [4]; in [5]). Moreover, the call in assay [18], in [7], in assay [8], in [9], in assay [10] and in assay [11] was inactive. Further, the call in assay [12], in assay [13], in [14], in [15], in [16] and in assay [17] was inactive.
For the compound `OC12N=C(c3ccccc3)SC1Cc1cc(Cl)ccc12` (stereo not given), the outcome (in assay [1]; in [2]; in assay [7]; in [11]; in assay [12]; with HGF (gene 3082)) was inactive. For the same compound, the compound was classed as inactive in assay [15] and in [17]. Besides, the AC50 in assay [3] was 59 µM (active); with CYP3A5 (gene 1577), 8.12 µM (active); in assay [4], 34.4 µM (active); in assay [5], 63.2 µM (active); in assay [18], 9.92 µM (active); in assay [6], 30 µM (active). In addition, the AC50 in [8] was 2.05 µM (active); in [9], 25.1 µM (active); in [13], 20 µM (active); in assay [14], 13.3 µM (active); in [16], 13 µM (active).
